Assay results published in the supplement of paper PMC6555819.

Legend:
Experiment in all cases: PBM binding z-score (relative to random genomic background probes); higher = stronger binding; sequences stand for … in GC…GCGATTGACAGCGTAGAATGAAGG
[1] = system: RARb homodimer (NR concentration 270 nM)
Procedure, shortened: (§1)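 Binding z-scores were set against random background probes. The data came from custom Agilent 4×180K protein-binding microarrays carrying double-stranded probes with 34-nt variable regions, incubated 1 h with ligand-free nuclear receptor dimers. Partner-specific antibodies detected binding, and scanned fluorescence was regression-normalized.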

[2] = system: RARg:RXRa (NR concentration 270 nM, RXRa partner concentration 90 nM)
Procedure, shortened: as §1

[3] = system: RARg homodimer (NR concentration 270 nM)
Procedure, shortened: as §1

[4] = system: RXRa DBDmut IVT, anti-RXR (DBD mutation: RXRa K156A/R161A, NR concentration 90 nM)
Procedure, shortened: as §1

[5] = system: RXRa homodimer (NR concentration 180 nM)
Procedure, shortened: as §1

[6] = system: THRa:RXRa (NR concentration 90 nM, RXRa partner concentration 90 nM)
Procedure, shortened: as §1

[7] = system: THRa homodimer (NR concentration 90 nM)
Procedure, shortened: as §1

[8] = system: VDR homodimer (NR concentration 270 nM)
Procedure, shortened: as §1

| Sequence | PBM binding z-score [1] | PBM binding z-score [2] | PBM binding z-score [3] | PBM binding z-score [4] | PBM binding z-score [5] | PBM binding z-score [6] | PBM binding z-score [7] | PBM binding z-score [8] |
| --- | --- | --- | --- | --- | --- | --- | --- | --- |
| ATAATGAGGTTATACGTAGATCAGGGAAGAAAGT | 1.21 | 2.19 | 1.72 | 2.1 | 2.56 | 2.46 | 0.968 | 1.16 |
| CCGACTGGGGCAAAGGTTACCGTACTCAGTACGA | 2.03 | 3.44 | 1.64 | -0.356 | 3.45 | 1.7 | -0.542 | -0.111 |
| AGATGTAGGTTACATCCGGGTCATTCAGGCTATG | 2.87 | 3.6 | 2.14 | 0.74 | 3.33 | 3.72 | 2.08 | 2.53 |
| TAGCCTAGGTCATTGGCCCAGTATAGTACGCATC | 2.57 | 3.61 | 4.14 | 1.51 | 2.56 | 2.76 | 0.907 | 0.973 |
| CCGACTGGGGCAGAAAGGTTACAATACCATCCGG | 1.83 | 1.59 | 1.25 | -0.65 | 1.75 | 0.907 | -0.555 | 0.0532 |
| CGTCCAAGGTCAATGCTAGGTCAGTGCAAGCATT | 5.12 | 7.51 | 6.92 | 3.53 | 5.11 | 4.39 | 3.05 | 3.46 |
| CCTTACGGGTCACTGACAGGTTATACCATTTGGA | 3.56 | 5.73 | 4.84 | 1.64 | 5.54 | 2.85 | 0.447 | 1.41 |
